Reference: the supplement of paper PMC10849652
Targets with a hit are over-represented here; the source holds about 7,900 in all. About 0.6% of all pairs of compound and target were hits. Values without a mark were called inactive.

Columns and labels:
Assay in all cases: log2 fold change, soluble protein after heating vs DMSO (PISA); higher = thermal stabilisation; K562 cells, 10 uM, 30 min; active = over 0.2 and 3.5 SD of the protein, either way, in both replicates (recomputed)
[1] = compound: NC(=O)Nc1cc(-c2cccc(F)c2)sc1C(=O)N[C@H]1CCCNC1
Outline: (§1)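 Soluble protein was quantified by TMTpro 16plex LC-MS/MS after channel sums were equalised. It was obtained as the supernatant after 21,000xg for 90 min from pooled aliquots of K562 cells (2×10^6 cells/mL, 10 μM compound, 30 min) heated for 3 min across 48°C-58°C and extracted in PBS with 0.5% NP-40 at 4°C. Thermal stability values are relative to control samples and come from duplicates. They are given as log2 fold changes.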

[2] = compound: NC(=O)c1cnc(N[C@@H]2CCCC[C@@H]2N)nc1Nc1cccc(-n2nccn2)c1
Outline: as §1

[3] = compound: NC1(c2ccc(-c3nc4ccn5c(=O)[nH]nc5c4cc3-c3ccccc3)cc2)CCC1
Outline: as §1

[4] = compound: NCC(=O)Nc1ccc(-n2nc(C(F)(F)F)cc2-c2ccc3c(ccc4ccccc43)c2)cc1
Outline: as §1

entinostat = compound: Nc1ccccc1NC(=O)c1ccc(CNC(=O)OCc2cccnc2)cc1 [entinostat]
Outline: as §1

vorinostat = compound: O=C(CCCCCCC(=O)Nc1ccccc1)NO [vorinostat]
Outline: as §1

citarinostat = compound: O=C(CCCCCCNC(=O)c1cnc(N(c2ccccc2)c2ccccc2Cl)nc1)NO [citarinostat]
Outline: as §1

silmitasertib = compound: O=C(O)c1ccc2c(c1)nc(Nc1cccc(Cl)c1)c1ccncc12 [silmitasertib]
Outline: as §1

[5] = compound: O=C1NC(=O)C(c2cnc3ccccn23)=C1c1cn2c3c(cc(F)cc13)CN(C(=O)N1CCCCC1)CC2
Outline: as §1

[6] = compound: c1cc(OCCN2CCCCC2)cc(-c2n[nH]c3ccc(-c4nnc[nH]4)cc23)c1
Outline: as §1

LRBA (UniProt P50851)
log2 fold change [1]: 0.002
log2 fold change [2]: -0.058
log2 fold change [3]: -0.146
log2 fold change [4]: -0.039
log2 fold change (entinostat): 0.016
log2 fold change (vorinostat): 0.049
log2 fold change (citarinostat): 0.034
log2 fold change (silmitasertib): 0.033
log2 fold change [5]: -0.025
log2 fold change [6]: -0.026

MCL1 (UniProt Q07820)
log2 fold change [1]: -0.074
log2 fold change [2]: -0.33
log2 fold change [3]: -0.093
log2 fold change [4]: -0.039
log2 fold change (entinostat): 0.072
log2 fold change (vorinostat): 0.011
log2 fold change (citarinostat): -0.079
log2 fold change (silmitasertib): 0.034
log2 fold change [5]: -0.112
log2 fold change [6]: 0.142

KDELR2 (UniProt P33947)
log2 fold change [1]: -0.071
log2 fold change [2]: 0.063
log2 fold change [3]: -0.073
log2 fold change [4]: -0.133
log2 fold change (entinostat): -0.02
log2 fold change (vorinostat): -0.238
log2 fold change (citarinostat): -0.026
log2 fold change (silmitasertib): -0.018
log2 fold change [5]: -0.031
log2 fold change [6]: -0.097

MAP2K3 isoform 3 (UniProt P46734)
log2 fold change [1]: -0.04
log2 fold change [2]: -0.018
log2 fold change [3]: -0.14
log2 fold change [4]: -0.025
log2 fold change (entinostat): 0.068
log2 fold change (vorinostat): 0.02
log2 fold change (citarinostat): -0.126
log2 fold change (silmitasertib): -0.024
log2 fold change [5]: -0.188
log2 fold change [6]: -0.052

LMNB2 (UniProt Q03252)
log2 fold change [1]: 0.079
log2 fold change [2]: -0.077
log2 fold change [3]: 0.068
log2 fold change [4]: -0.09
log2 fold change (entinostat): -0.006
log2 fold change (vorinostat): -0.047
log2 fold change (citarinostat): 0.015
log2 fold change (silmitasertib): 0.018
log2 fold change [5]: -0.101
log2 fold change [6]: -0.07

MAP4 (UniProt P27816)
log2 fold change [1]: 0.039
log2 fold change [2]: 0.002
log2 fold change [3]: 0.04
log2 fold change [4]: 0.025
log2 fold change (entinostat): -0.015
log2 fold change (vorinostat): -0.013
log2 fold change (citarinostat): -0.007
log2 fold change (silmitasertib): -0.018
log2 fold change [5]: 0.003
log2 fold change [6]: -0.014

MFSD1 isoform 6 (UniProt Q9H3U5)
log2 fold change [1]: 0.02
log2 fold change [2]: -0.066
log2 fold change [3]: -0.308 (active)
log2 fold change [4]: -0.098
log2 fold change (entinostat): -0.019
log2 fold change (vorinostat): -0.053
log2 fold change (citarinostat): 0.03
log2 fold change (silmitasertib): -0.008
log2 fold change [5]: 0.067
log2 fold change [6]: 0.043

MAP3K7 (UniProt O43318)
log2 fold change [1]: -0.162
log2 fold change [2]: 0.033
log2 fold change [3]: -0.141
log2 fold change [4]: -0.086
log2 fold change (entinostat): 0.035
log2 fold change (vorinostat): 0.033
log2 fold change (citarinostat): 0.063
log2 fold change (silmitasertib): 0.004
log2 fold change [5]: 0.091
log2 fold change [6]: -0.068

KPNA6 (UniProt O60684)
log2 fold change [1]: 0.01
log2 fold change [2]: -0.007
log2 fold change [3]: -0.06
log2 fold change [4]: -0.002
log2 fold change (entinostat): 0.051
log2 fold change (vorinostat): 0.061
log2 fold change (citarinostat): 0.047
log2 fold change (silmitasertib): 0.219
log2 fold change [5]: 0.067
log2 fold change [6]: -0.159

MICU1 isoform 3 (UniProt Q9BPX6)
Sequence of UniProt Q9BPX6 (Q9BPX6 whole entry, looked up): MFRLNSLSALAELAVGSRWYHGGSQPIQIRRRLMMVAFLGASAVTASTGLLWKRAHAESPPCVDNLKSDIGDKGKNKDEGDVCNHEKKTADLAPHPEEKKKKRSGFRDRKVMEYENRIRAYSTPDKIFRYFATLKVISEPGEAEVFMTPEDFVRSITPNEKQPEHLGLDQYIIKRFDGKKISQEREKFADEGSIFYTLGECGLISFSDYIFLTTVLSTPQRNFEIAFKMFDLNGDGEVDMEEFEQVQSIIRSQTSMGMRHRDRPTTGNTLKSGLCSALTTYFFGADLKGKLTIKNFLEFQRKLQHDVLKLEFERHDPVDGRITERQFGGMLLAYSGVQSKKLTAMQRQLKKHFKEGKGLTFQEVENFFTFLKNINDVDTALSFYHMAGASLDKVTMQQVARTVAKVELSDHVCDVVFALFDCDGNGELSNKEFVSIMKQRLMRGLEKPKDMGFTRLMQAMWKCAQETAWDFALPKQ
log2 fold change [1]: -0.048
log2 fold change [2]: -0.022
log2 fold change [3]: -0.012
log2 fold change [4]: 0.039
log2 fold change (entinostat): 0.016
log2 fold change (vorinostat): 0.017
log2 fold change (citarinostat): 0.053
log2 fold change (silmitasertib): 0.117
log2 fold change [5]: 0.027
log2 fold change [6]: -0.085

MAP2K7 isoform 4 (UniProt O14733)
Sequence of UniProt O14733 (O14733 whole entry, looked up): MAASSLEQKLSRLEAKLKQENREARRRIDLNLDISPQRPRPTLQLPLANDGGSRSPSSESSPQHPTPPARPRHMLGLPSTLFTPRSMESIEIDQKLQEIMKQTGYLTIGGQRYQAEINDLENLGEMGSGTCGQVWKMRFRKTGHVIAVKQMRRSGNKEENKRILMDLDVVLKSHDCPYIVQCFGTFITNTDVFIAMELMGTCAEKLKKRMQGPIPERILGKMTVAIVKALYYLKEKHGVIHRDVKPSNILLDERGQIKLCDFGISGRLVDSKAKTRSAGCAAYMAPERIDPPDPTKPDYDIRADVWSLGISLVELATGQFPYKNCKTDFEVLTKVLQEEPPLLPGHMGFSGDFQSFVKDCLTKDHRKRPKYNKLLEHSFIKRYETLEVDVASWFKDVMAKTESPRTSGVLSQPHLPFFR
log2 fold change [1]: 0.008
log2 fold change [2]: -0.051
log2 fold change [3]: -0.078
log2 fold change [4]: -0.015
log2 fold change (entinostat): 0.015
log2 fold change (vorinostat): 0.084
log2 fold change (citarinostat): 0.041
log2 fold change (silmitasertib): -0.019
log2 fold change [5]: -0.052
log2 fold change [6]: -0.044

KIAA1324L (UniProt A8MWY0)
log2 fold change [1]: -0.016
log2 fold change [2]: -0.015
log2 fold change [3]: -0.138
log2 fold change [4]: 0.009
log2 fold change (entinostat): -0.067
log2 fold change (vorinostat): 0.003
log2 fold change (citarinostat): 0.004
log2 fold change (silmitasertib): -0.014
log2 fold change [5]: -0.013
log2 fold change [6]: -0.094

IRF2BPL (UniProt Q9H1B7)
log2 fold change [1]: 0.032
log2 fold change [2]: 0.011
log2 fold change [3]: 0.013
log2 fold change [4]: -0.004
log2 fold change (entinostat): -0.024
log2 fold change (vorinostat): 0.007
log2 fold change (citarinostat): -0.001
log2 fold change (silmitasertib): 0.027
log2 fold change [5]: -0.218 (active)
log2 fold change [6]: -0.03

INPP5B (UniProt P32019)
Sequence of UniProt P32019 (P32019 whole entry, looked up): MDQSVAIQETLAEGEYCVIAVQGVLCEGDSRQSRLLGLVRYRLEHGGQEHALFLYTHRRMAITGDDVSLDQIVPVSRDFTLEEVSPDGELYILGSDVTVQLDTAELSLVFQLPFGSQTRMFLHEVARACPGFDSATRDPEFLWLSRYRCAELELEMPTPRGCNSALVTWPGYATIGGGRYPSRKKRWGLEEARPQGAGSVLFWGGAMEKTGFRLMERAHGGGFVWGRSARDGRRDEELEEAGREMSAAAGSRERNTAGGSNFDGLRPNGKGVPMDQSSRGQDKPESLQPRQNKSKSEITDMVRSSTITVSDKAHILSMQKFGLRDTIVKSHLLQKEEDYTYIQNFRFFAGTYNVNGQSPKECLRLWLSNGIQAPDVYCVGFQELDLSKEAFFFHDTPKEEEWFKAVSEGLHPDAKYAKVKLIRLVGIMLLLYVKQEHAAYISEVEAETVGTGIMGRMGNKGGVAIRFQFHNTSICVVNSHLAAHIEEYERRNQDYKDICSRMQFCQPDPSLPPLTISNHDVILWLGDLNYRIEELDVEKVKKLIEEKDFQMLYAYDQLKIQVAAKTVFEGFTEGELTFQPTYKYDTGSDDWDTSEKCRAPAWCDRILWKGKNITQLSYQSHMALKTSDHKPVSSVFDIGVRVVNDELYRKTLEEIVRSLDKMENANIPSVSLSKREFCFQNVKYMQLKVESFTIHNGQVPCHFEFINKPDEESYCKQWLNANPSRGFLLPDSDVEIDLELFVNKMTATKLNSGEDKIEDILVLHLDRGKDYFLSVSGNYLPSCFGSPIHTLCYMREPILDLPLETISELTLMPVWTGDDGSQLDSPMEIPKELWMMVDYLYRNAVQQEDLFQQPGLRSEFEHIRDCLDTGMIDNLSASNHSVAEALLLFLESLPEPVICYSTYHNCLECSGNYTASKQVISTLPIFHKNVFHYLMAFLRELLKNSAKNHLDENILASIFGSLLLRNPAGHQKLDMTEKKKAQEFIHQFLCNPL
log2 fold change [1]: 0.106
log2 fold change [2]: -0.066
log2 fold change [3]: -0.003
log2 fold change [4]: -0.108
log2 fold change (entinostat): 0
log2 fold change (vorinostat): 0.128
log2 fold change (citarinostat): -0.016
log2 fold change (silmitasertib): 0.167
log2 fold change [5]: 0.118
log2 fold change [6]: 0.014

LIAS (UniProt O43766)
log2 fold change [1]: -0.079
log2 fold change [2]: 0.014
log2 fold change [3]: -0.035
log2 fold change [4]: -0.016
log2 fold change (entinostat): -0.047
log2 fold change (vorinostat): -0.17
log2 fold change (citarinostat): -0.093
log2 fold change (silmitasertib): 0.026
log2 fold change [5]: 0.062
log2 fold change [6]: -0.022

LENG8 (UniProt Q96PV6)
Sequence of UniProt Q96PV6 (Q96PV6 whole entry, looked up): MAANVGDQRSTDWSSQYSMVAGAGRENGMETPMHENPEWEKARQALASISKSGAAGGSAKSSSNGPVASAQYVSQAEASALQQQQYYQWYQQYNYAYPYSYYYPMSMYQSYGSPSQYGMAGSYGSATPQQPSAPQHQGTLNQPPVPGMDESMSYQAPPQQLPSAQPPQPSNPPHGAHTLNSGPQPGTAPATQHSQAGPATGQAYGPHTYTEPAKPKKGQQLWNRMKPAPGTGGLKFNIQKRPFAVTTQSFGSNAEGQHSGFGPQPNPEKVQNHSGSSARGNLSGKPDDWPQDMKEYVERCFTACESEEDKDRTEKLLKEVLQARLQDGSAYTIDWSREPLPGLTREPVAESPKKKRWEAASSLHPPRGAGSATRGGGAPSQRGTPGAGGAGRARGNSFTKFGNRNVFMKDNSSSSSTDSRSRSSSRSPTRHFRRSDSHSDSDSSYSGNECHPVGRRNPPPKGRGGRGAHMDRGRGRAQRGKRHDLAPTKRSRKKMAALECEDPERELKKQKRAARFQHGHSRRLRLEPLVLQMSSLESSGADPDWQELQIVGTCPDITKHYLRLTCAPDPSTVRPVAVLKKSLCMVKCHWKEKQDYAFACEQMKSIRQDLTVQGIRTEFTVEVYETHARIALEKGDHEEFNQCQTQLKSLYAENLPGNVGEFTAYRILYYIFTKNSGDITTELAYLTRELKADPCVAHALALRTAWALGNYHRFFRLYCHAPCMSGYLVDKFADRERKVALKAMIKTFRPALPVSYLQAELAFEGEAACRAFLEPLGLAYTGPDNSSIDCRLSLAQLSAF
log2 fold change [1]: -0.012
log2 fold change [2]: -0.075
log2 fold change [3]: 0.042
log2 fold change [4]: -0.198
log2 fold change (entinostat): 0.085
log2 fold change (vorinostat): 0.298
log2 fold change (citarinostat): 0
log2 fold change (silmitasertib): 0.09
log2 fold change [5]: -0.144
log2 fold change [6]: -0.091

MCUR1 (UniProt Q96AQ8)
Sequence of UniProt Q96AQ8 (Q96AQ8 whole entry, looked up): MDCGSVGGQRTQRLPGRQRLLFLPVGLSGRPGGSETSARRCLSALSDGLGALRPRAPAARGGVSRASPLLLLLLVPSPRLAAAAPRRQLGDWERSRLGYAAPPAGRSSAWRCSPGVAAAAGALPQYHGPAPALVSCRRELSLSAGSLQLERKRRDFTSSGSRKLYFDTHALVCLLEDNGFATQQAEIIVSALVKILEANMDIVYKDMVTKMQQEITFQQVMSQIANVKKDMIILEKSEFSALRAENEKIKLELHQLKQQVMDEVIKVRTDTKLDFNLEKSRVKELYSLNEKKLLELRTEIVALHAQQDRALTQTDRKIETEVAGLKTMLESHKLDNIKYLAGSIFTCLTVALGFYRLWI
log2 fold change [1]: -0.043
log2 fold change [2]: -0.048
log2 fold change [3]: 0.011
log2 fold change [4]: 0.01
log2 fold change (entinostat): -0.028
log2 fold change (vorinostat): -0.026
log2 fold change (citarinostat): -0.001
log2 fold change (silmitasertib): -0.023
log2 fold change [5]: -0.036
log2 fold change [6]: -0.018

MAP2K1 (UniProt Q02750)
log2 fold change [1]: -0.028
log2 fold change [2]: -0.062
log2 fold change [3]: -0.011
log2 fold change [4]: -0.027
log2 fold change (entinostat): -0.004
log2 fold change (vorinostat): 0.035
log2 fold change (citarinostat): 0.022
log2 fold change (silmitasertib): -0.064
log2 fold change [5]: -0.061
log2 fold change [6]: -0.035

MEPCE (UniProt Q7L2J0)
log2 fold change [1]: -0.085
log2 fold change [2]: -0.152
log2 fold change [3]: -0.127
log2 fold change [4]: -0.004
log2 fold change (entinostat): 0.063
log2 fold change (vorinostat): 0.107
log2 fold change (citarinostat): 0.005
log2 fold change (silmitasertib): 0.02
log2 fold change [5]: -0.019
log2 fold change [6]: 0.026

MDC1 (UniProt Q14676)
log2 fold change [1]: 0.115
log2 fold change [2]: -0.075
log2 fold change [3]: -0.054
log2 fold change [4]: 0.153
log2 fold change (entinostat): 0.001
log2 fold change (vorinostat): -0.164
log2 fold change (citarinostat): 0.062
log2 fold change (silmitasertib): -0.116
log2 fold change [5]: -0.026
log2 fold change [6]: -0.086

IKZF1 (UniProt Q13422)
log2 fold change [1]: 0.164
log2 fold change [2]: -0.084
log2 fold change [3]: 0.21
log2 fold change [4]: -0.03
log2 fold change (entinostat): 0.064
log2 fold change (vorinostat): 0.003
log2 fold change (citarinostat): 0.019
log2 fold change (silmitasertib): -0.202
log2 fold change [5]: 0.004
log2 fold change [6]: -0.061

MAP2K2 (UniProt P36507)
log2 fold change [1]: 0
log2 fold change [2]: -0.042
log2 fold change [3]: -0.023
log2 fold change [4]: -0.003
log2 fold change (entinostat): 0.061
log2 fold change (vorinostat): 0.039
log2 fold change (citarinostat): -0.051
log2 fold change (silmitasertib): -0.098
log2 fold change [5]: -0.055
log2 fold change [6]: -0.018

MCU (UniProt Q8NE86)
log2 fold change [1]: 0.005
log2 fold change [2]: -0.059
log2 fold change [3]: -0.142
log2 fold change [4]: -0.131
log2 fold change (entinostat): 0.034
log2 fold change (vorinostat): -0.013
log2 fold change (citarinostat): 0.075
log2 fold change (silmitasertib): -0.007
log2 fold change [5]: -0.034
log2 fold change [6]: -0.052

ILF2 (UniProt Q12905)
log2 fold change [1]: -0.02
log2 fold change [2]: 0.024
log2 fold change [3]: 0.121
log2 fold change [4]: 0.109
log2 fold change (entinostat): -0.049
log2 fold change (vorinostat): -0.059
log2 fold change (citarinostat): -0.037
log2 fold change (silmitasertib): 0.13
log2 fold change [5]: 0.378
log2 fold change [6]: -0.18

LIMA1 isoform 4 (UniProt Q9UHB6)
Sequence of UniProt Q9UHB6 (Q9UHB6 whole entry, looked up): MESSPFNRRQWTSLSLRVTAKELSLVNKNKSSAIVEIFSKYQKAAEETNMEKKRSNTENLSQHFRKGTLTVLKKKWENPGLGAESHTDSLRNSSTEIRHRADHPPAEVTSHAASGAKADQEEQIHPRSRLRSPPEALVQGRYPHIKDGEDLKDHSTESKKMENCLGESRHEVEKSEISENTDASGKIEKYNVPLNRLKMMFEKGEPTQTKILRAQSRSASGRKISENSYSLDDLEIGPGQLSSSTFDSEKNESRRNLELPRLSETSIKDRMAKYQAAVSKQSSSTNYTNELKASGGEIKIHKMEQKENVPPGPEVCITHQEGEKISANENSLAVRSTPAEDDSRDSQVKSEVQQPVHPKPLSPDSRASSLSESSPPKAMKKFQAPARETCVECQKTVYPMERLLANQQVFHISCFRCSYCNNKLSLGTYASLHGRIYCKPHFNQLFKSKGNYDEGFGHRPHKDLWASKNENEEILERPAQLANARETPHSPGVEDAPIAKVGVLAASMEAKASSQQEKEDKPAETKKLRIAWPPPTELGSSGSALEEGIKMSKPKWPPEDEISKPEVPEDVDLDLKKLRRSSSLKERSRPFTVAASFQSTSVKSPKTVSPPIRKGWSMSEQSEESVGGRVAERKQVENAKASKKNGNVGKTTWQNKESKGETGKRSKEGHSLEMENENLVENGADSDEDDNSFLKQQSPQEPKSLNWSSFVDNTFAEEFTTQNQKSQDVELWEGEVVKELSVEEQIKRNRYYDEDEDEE
log2 fold change [1]: 0.062
log2 fold change [2]: -0.045
log2 fold change [3]: 0.081
log2 fold change [4]: 0.006
log2 fold change (entinostat): 0.004
log2 fold change (vorinostat): 0.067
log2 fold change (citarinostat): -0.024
log2 fold change (silmitasertib): -0.006
log2 fold change [5]: -0.073
log2 fold change [6]: -0.012

MAPKAPK5 (UniProt Q8IW41)
log2 fold change [1]: 0.382 (active)
log2 fold change [2]: 0.029
log2 fold change [3]: -0.051
log2 fold change [4]: -0.009
log2 fold change (entinostat): 0.027
log2 fold change (vorinostat): 0.053
log2 fold change (citarinostat): -0.003
log2 fold change (silmitasertib): -0.044
log2 fold change [5]: -0.078
log2 fold change [6]: 0.213

INPP1 (UniProt P49441)
log2 fold change [1]: -0.11
log2 fold change [2]: -0.035
log2 fold change [3]: -0.108
log2 fold change [4]: -0.036
log2 fold change (entinostat): -0.089
log2 fold change (vorinostat): -0.066
log2 fold change (citarinostat): 0.024
log2 fold change (silmitasertib): -0.042
log2 fold change [5]: 0.023
log2 fold change [6]: -0.039

KIFBP (UniProt Q96EK5)
log2 fold change [1]: 0.002
log2 fold change [2]: -0.166
log2 fold change [3]: -0.117
log2 fold change [4]: -0.091
log2 fold change (entinostat): 0.059
log2 fold change (vorinostat): 0.088
log2 fold change (citarinostat): 0.043
log2 fold change (silmitasertib): -0.02
log2 fold change [5]: 0.024
log2 fold change [6]: -0.056

KIF11 (UniProt P52732)
Sequence of UniProt P52732 (P52732 whole entry, looked up): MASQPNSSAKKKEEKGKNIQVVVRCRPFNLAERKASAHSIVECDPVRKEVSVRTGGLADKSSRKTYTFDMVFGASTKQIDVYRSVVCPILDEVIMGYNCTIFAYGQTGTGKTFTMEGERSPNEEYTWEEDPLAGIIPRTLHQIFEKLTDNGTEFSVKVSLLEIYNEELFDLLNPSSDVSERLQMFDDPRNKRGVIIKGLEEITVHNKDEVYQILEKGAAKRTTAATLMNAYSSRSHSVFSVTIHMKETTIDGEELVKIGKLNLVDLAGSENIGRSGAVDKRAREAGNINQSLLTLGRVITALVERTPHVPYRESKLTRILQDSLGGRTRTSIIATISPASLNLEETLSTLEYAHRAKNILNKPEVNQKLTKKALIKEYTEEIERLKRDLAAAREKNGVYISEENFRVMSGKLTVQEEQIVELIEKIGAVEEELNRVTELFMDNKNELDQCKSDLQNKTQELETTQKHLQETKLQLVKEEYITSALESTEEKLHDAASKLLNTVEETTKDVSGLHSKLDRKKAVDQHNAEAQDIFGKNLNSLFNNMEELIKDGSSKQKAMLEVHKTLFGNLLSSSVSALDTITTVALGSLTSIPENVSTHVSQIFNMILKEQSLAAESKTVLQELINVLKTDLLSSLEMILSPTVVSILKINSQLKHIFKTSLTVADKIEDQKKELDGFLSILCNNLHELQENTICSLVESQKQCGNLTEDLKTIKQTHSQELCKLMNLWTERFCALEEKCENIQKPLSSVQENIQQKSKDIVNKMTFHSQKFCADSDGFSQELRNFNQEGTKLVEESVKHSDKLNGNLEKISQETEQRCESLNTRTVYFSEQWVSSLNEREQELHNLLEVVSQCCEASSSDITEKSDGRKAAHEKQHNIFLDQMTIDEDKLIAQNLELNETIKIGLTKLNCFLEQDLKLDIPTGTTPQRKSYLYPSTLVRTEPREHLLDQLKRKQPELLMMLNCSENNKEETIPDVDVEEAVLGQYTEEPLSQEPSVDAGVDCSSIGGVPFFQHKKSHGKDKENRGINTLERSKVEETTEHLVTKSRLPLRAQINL
log2 fold change [1]: -0.096
log2 fold change [2]: -0.075
log2 fold change [3]: -0.001
log2 fold change [4]: -0.067
log2 fold change (entinostat): 0.023
log2 fold change (vorinostat): 0.099
log2 fold change (citarinostat): -0.006
log2 fold change (silmitasertib): 0.147
log2 fold change [5]: 0.182
log2 fold change [6]: -0.044
